# HP1b chromo inh: HTS for Inhibitors of HP1-beta Chromodomain Interactions with Methylated Histone Tails | Potency, µM (top dose mostly 114 µM), for the others: top-dose activity change, negative = inhibition, usual class: inhibitors | Chromobox protein homolog 1 (Homo sapiens), P83916 | actives 0.56% (n = 390,000) | AlphaScreen HP1-beta / biotin-H3K9me3 peptide binding; further: nearly all actives have a fitted effect of over 70% in size
# Target sequence (P83916 whole entry, looked up): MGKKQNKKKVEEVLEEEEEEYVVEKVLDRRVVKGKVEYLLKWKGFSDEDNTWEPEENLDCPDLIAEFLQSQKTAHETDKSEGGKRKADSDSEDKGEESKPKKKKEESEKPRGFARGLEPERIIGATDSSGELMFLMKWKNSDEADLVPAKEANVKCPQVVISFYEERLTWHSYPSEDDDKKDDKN
#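 Compound inhibition of the preformed complex between 50 nM HP1-beta and 50 nM biotinylated H3K9me3 peptide was read by AlphaScreen. Buffer was PBS pH 7.4 with 0.01% Tween-20. Incubations ran 30 min at room temperature, with 10 ug/mL donor/acceptor beads.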
# Sfp inh: qHTS Assay for Inhibitors of Bacillus subtilis Sfp phosphopantetheinyl transferase (PPTase) | Potency, µM, inactives show largest response in the series, negative = inhibition, actives largely listed as inhibitors | AID 1490, 2009 | Biochemical Sfp PPTase activity, qHTS | actives 3.5% (n = 310,000);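 further: the enzyme is Sfp with the accession as filed and its product quenches rhodamine fluorescence; 0% = enzyme reaction without inhibitor and -100% = no enzyme wells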
#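 After 15 min at room temperature with compound, 15 nM Sfp received 5 uM rhodamine-CoA plus 12.5 uM BHQ-2-ybbR (50 mM Hepes pH 7.6, 10 mM MgCl2). Rate came from the fluorescence difference over 30 min, ex 525/em 598 nm.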
# BAZ2B block: qHTS Assay for Inhibitors of BAZ2B | Bromodomain adjacent to zinc finger domain protein 2B (Homo sapiens), Q9UIF8 | AlphaScreen BAZ2B-H3K14Ac peptide displacement | Potency, µM (top dose mostly 114 µM), inactives show at the top dose activity change, negative = inhibition, usual class: inhibitors | actives 4.4% (n = 360,000); further: on the % scale 0 is the no-effect control and ±100 the full control effect; nearly all actives have a fitted effect of over 60% in size
#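 Multi-concentration screen (max 110 uM) measuring displacement of acetylated histone H3 peptide from BAZ2B by AlphaScreen, using 50 nM protein, 50 nM peptide and 10 ug/mL streptavidin donor plus Ni-chelate acceptor beads.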
# L3MBTL1 block: qHTS Assay for the Inhibitors of L3MBTL1; AID 485360, 2010; actives 0.66% (n = 230,000); AlphaScreen L3MBTL1–H3K9me1 peptide binding; Potency, µM (series often up to 57.1 µM), without a hit: at the highest dose activity, negative = inhibition, usual class: inhibitors; further: on the % scale 0 is the no-effect control and ±100 the full control effect; nearly all actives have a fitted effect of over 60% in size
#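 AlphaScreen assay: L3MBTL1 (50 nM final) was preincubated 30 min at room temperature with biotinylated H3(1-15)K9me1 peptide (75 nM final), then 30 min with library compounds; streptavidin donor and nickel chelate acceptor beads (10 ug/mL final) added, 30 min dark.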
# G9a inh: qHTS Assay for Inhibitors of Histone Lysine Methyltransferase G9a; Histone-lysine N-methyltransferase EHMT2 (Homo sapiens), Q96KQ7; G9a H3K9 monomethylation, AlphaScreen, 2 h; Potency, µM (titrated, usually from 102 µM), for inactives: top-dose activity, negative = inhibition, hits mostly inhibitors; actives 8.8% (n = 350,000); further: on the % scale 0 is the no-effect control and ±100 the full control effect; nearly all actives have a fitted effect of over 75% in size
# Target sequence (Q96KQ7 913-1193 limits assumed): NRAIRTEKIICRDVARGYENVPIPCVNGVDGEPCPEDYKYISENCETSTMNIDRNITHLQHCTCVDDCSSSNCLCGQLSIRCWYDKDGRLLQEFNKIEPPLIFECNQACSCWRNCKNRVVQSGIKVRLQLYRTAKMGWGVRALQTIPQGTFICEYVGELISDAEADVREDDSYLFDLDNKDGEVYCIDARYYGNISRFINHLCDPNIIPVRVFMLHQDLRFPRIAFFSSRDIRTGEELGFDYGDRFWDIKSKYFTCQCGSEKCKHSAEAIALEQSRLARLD
#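 Chemiluminescent proximity detection of H3K9 monomethylation, read after 10 min bead incubation in the dark. Reaction: 20 nM G9a, 500 nM biotin-H3K9 peptide, 20 uM SAM cofactor, 2 h, room temperature, following 15 min enzyme-compound preincubation.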
# JMJD2A Tudor inh: qHTS Assay for Inhibitors of JMJD2A-Tudor Domain | Lysine-specific demethylase 4A (Homo sapiens), O75164 | AlphaScreen JMJD2A-Tudor / H3K4me3 peptide binding | Potency, µM (titrated, usually from 114 µM), for inactives: at the highest dose activity change, negative = inhibition, actives largely listed as inhibitors | actives 4.4% (n = 390,000); further: on the % scale 0 is the no-effect control and ±100 the full control effect; nearly all actives have a fitted effect of over 50% in size
# Numbers without * were called inactive; ? = inconclusive; · = no result given; [ ] = remark or other dose. Rows were chosen to be rich in hits. Some 12% of all compounds tested hit in one or more screens of this group. The call rests on the fitted dose curve; in most records, active means well fitted curve in the direction sought with a large enough effect; inconclusive means small, poorly fitted or top-dose-only effect, or another doubt; inactive means no such curve, though single readings can be large; an effect the other way counts as inactive or inconclusive. Potency means the concentration at half of the fitted maximal effect.
SMILES,HP1b chromo inh,Sfp inh,BAZ2B block,L3MBTL1 block,G9a inh,JMJD2A Tudor inh
Cc1ccc(S(=O)(=O)Nc2ccc3c4c(cccc24)CC3)c(C)c1,48%,·,·,·,·,-14%[11.4 µM]
O=C(CSc1ccc2nnc(-c3cccc(F)c3)n2n1)NCc1ccco1,9%,2%,-35%,-2%,-9%,-29%
O=C1N(Cc2cccc(Cl)c2)C[C@@H]2C[C@@H](c3c[nH]c4ccccc34)N3CCC[C@@]123,-30%,-17%,-31%,-18%,35µM*,?
O=c1c2ccccc2ncn1CCCOc1ccccc1[N+](=O)[O-],27%,17%,4%,-2%,7%,1%
Cc1cc(C)c2c(=O)n(CC(=O)Nc3cccc(Cl)c3C)sc2n1,7.9µM*,2.5µM*,?,·,0.28µM*,2µM*
O=C(NCc1ccco1)c1cc(-c2ccccc2)nc2ccccc12,8%,-6%,-5%,·,13%[2.33 µM],-24%
CCn1c(C)nnc1SCC(=O)Nc1cccc(C(F)(F)F)c1,6%,7%,1%,6%,·,-16%
Cc1cc2oc(=O)cc(CN3CCN(Cc4ccccc4)CC3)c2cc1Cl,12%,-8%,-31%,-3%,-20%[59 µM],-8%[11.4 µM]
Oc1c(C(c2ccc(Cl)cc2)N2CCCC2)cc(Cl)c2cccnc12 (stereo unspecified),11%,-70%,32µM*,?,25µM*,28µM*
O=C(c1cc(-c2ccco2)nn1-c1cccc(Cl)c1)N1CCCCC1,?,8.9µM*,?,-26%,3.2µM*,25µM*
CCSc1ccccc1C(=O)NCCCn1ccnc1,29%,?,3%,0%,20µM*,-31%
COc1ccc(C2NC(=O)C(C#N)=C(S)N2c2ccc(C)cc2)cc1OC (stereo unspecified),11%,32µM*,-31%,0%,45µM*,-21%
CCOC(=O)C(=O)Nc1sc(C(=O)N(CC)CC)c(C)c1C#N,57%,-13%,-20%,1%,50µM*,-23%
O=Cc1c(NCCN2CCCC2)c2ccccc2[nH]c1=O,31%,3%,6%,9%,10µM*,?
CN(c1ccccc1)S(=O)(=O)c1ccc(C(=O)NNC(=O)c2ccccc2F)cc1,42%,·,8%,0%,28%[59 µM],3%
O=C1CN(C(=O)NCC(=O)N[C@@H](C(=O)O)c2ccccc2)c2ccccc2N1,46%,13%,-12%,·,19%,7%
O=C(CSc1nnc(-c2ccccc2F)o1)N1CCc2ccccc21,24%,·,1%,·,1%[59 µM],-4%
CCOC(=O)C1=C(CN2c3ccccc3CC2C)NC(=O)NC1c1ccccc1 (stereo unspecified),?,-6%,50µM*,-22%,?,?
CCOC(=O)c1cc2c(C)n(-c3ccc(C)cc3)c(C)c2ccc1=O,?,-75%,45µM*,-6%,·,?
CCn1c(-c2cccn(Cc3ccccc3)c2=O)n[nH]c1=S,18%,19%,-2%,8%,32µM*,?
O=S1(=O)c2cccc3cccc(c23)N1Cc1nnc(-c2ccccc2Br)o1,-13%,1%,6%,-1%,56µM*,-15%[11.4 µM]
COc1ccc(N=C2NC(=O)/C(=C/c3ccc(O)c(OC)c3)S2)cc1,-13%,11%,?,-3%,?,-35%
CC(C)CNC(=O)CSc1nc2scc(-c3ccccc3)c2c(=O)[nH]1,18%,7%,-24%,-1%,11µM*,-17%
Cc1nc2nc(NC(=O)c3ccccc3F)[nH]n2c(=O)c1Cl,25%,·,-9%,·,-22%[59 µM],-22%
CN1CCN(CC(=O)NN(Cc2ccccc2)c2ccccc2)CC1,?,-15%,-2%,·,·,7.9µM*
SMILES,HP1b chromo inh,Sfp inh,BAZ2B block,L3MBTL1 block,G9a inh,JMJD2A Tudor inh
Cc1ccc(S(=O)(=O)N2CCN(c3nc(-c4ccc(CN5CCOCC5)s4)nc4ccccc34)CC2)cc1,18%,·,·,·,·,-34%
Cc1csc(NC(=O)C2CCCCC2C(=O)O)n1 (stereo unspecified),34%,13%,2%,3%,8%[59 µM],7%
Cc1ccc(CNC(=O)CCS(=O)(=O)c2cc(Br)cc3c2N(C(=O)C2CC2)CC3)o1,-13%,10µM*,-35%,?,?,-18%
COCCNCCCCOc1ccc(Br)cc1C,?,-20%,50µM*,5%,5.6µM*,1.1µM*
CCOC(=O)c1cc(-c2ccccc2)n(CCC(=O)NCCc2ccc(C)cc2)c1C,-24%,·,-20%,·,?,-27%
COC(=O)[C@@]12CCCN1[C@H](c1ccc(-c3ccccc3)cc1)[C@@H]1C(=O)N(C)C(=O)[C@@H]12,10%,·,-34%,-3%,13%[2.33 µM],-31%
O=C(O)c1cc(NC(=S)NC(=O)C(c2ccccc2)c2ccccc2)ccc1Cl,2%,-7%,-20%,-3%,?,-13%

# Source: PubChem
